# Laboratory results published in the supplement of paper PMC12494721.
# Key:
# Conditions in all cases: 20 µM; incubation time: 27 h, anaerobic, 37 °C;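 for the amine columns active = adjusted P below 0.05 in both replicates with a change the same way and a mean fold change under 0.8 or over 1.25; inactive = the rest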
# [1] = tested on: Clostridium sporogenes DSM 1664; assay: growth (OD595) fold change vs plate DMSO controls (fold change (ratio)); higher = more growth
# Summary of the method: (§1)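 Each value is the mean of 2 biological replicates, and fold changes above 1.5 were set to NA. The underlying readings were taken at 595 nm from shaken anaerobic mGAM cultures in 96-well plates after 27 h at 37 °C. They were blank-subtracted, corrected for compound background using 20 µM compound solutions in water, and converted to OD with a calibration factor of 5. Growth is the fold change relative to the median of the plate DMSO controls.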
# Escherichia coli IAI1 [2] = assay: as above
# Summary of the method: as §1
# [3] = tested on: Klebsiella aerogenes DSM 30053; assay: as above
# Summary of the method: as §1
# [4] = tested on: Ruminococcus gnavus DSM 108212; assay: as above
# Summary of the method: as §1
# [5] = tested on: Klebsiella aerogenes DSM 30053; assay: fold change of Histamine concentration vs plate DMSO controls (fold change (ratio)); higher = more amine produced, active = hit call of the paper (significant change in both replicates, either direction)
# Summary of the method: (§2)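 Anaerobic mGAM cultures of four gut bacterial strains were grown at 37 °C for 27 h in 80 µL wells, starting at OD 0.1 before 1:1 dilution. Compounds were at 20 µM final (sweeteners 50 µM). Whole cultures were extracted with cold acetonitrile/methanol containing 0.1% formic acid and centrifuged. Amines were quantified by LC–triple-quadrupole MS (dynamic MRM) against external calibration curves and drift-corrected within batch. Each value is the fold change versus plate DMSO controls, averaged over 2 biological replicates.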
# [6] = tested on: Clostridium sporogenes DSM 1664; assay: fold change of Tryptamine concentration vs plate DMSO controls (fold change (ratio)); higher = more amine produced, active = hit call of the paper (significant change in both replicates, either direction)
# Summary of the method: as §2
# [7] = tested on: Ruminococcus gnavus DSM 108212; assay: as above
# Summary of the method: as §2
# Escherichia coli IAI1 [8] = assay: fold change of Putrescine concentration vs plate DMSO controls (fold change (ratio)); higher = more amine produced, active = hit call of the paper (significant change in both replicates, either direction)
# Summary of the method: as §2
# [9] = tested on: Klebsiella aerogenes DSM 30053; assay: as above
# Summary of the method: as §2
# Escherichia coli IAI1 [10] = assay: fold change of Cadaverine concentration vs plate DMSO controls (fold change (ratio)); higher = more amine produced, active = hit call of the paper (significant change in both replicates, either direction)
# Summary of the method: as §2
# [11] = tested on: Klebsiella aerogenes DSM 30053; assay: as above
# Summary of the method: as §2
# [12] = tested on: Ruminococcus gnavus DSM 108212; assay: fold change of 2-Phenylethylamine concentration vs plate DMSO controls (fold change (ratio)); higher = more amine produced, active = hit call of the paper (significant change in both replicates, either direction)
# Summary of the method: as §2
Structure (SMILES),growth [1],growth (Escherichia coli IAI1 [2]),growth [3],growth [4],fold change of Histamine concentration [5],fold change of Tryptamine concentration [6],fold change of Tryptamine concentration [7],fold change of Putrescine concentration (Escherichia coli IAI1 [8]),fold change of Putrescine concentration [9],fold change of Cadaverine concentration (Escherichia coli IAI1 [10]),fold change of Cadaverine concentration [11],fold change of 2-Phenylethylamine concentration [12]
CCC(=O)O[C@@](Cc1ccccc1)(c1ccccc1)[C@@H](C)CN(C)C [Levopropoxyphene napsylate],1.06,1.03,1.05,1.18,0.942 (inactive),1.04 (inactive),1.01 (inactive),1.03 (inactive),1 (inactive),1.03 (inactive),1.01 (inactive),1.03 (inactive)
CNC(=O)CSP(=S)(OC)OC,0.992,1.06,1,0.99,1.07 (inactive),1.01 (inactive),1.13 (inactive),0.998 (inactive),0.888 (inactive),1.01 (inactive),1.12 (inactive),1.43 (inactive)
CN(C)C(=O)Oc1cccc([N+](C)(C)C)c1 [Neostigmine bromide],0.939,0.975,1.01,0.886,0.992 (inactive),1.07 (inactive),1.03 (inactive),0.992 (inactive),0.998 (inactive),1.02 (inactive),1 (inactive),1.01 (inactive)
O=C1C2CC=CCC2C(=O)N1SC(Cl)(Cl)Cl (stereo not drawn),0.923,1.04,0.972,0.931,1.02 (inactive),1.04 (inactive),1.04 (inactive),1 (inactive),0.956 (inactive),0.806 (inactive),0.999 (inactive),1.05 (inactive)
COC[C@@H](NC(C)=O)C(=O)NCc1ccccc1 [Lacosamide],1.07,1.01,1.06,0.96,1.08 (inactive),1 (inactive),1.04 (inactive),1.01 (inactive),1.02 (inactive),1 (inactive),1 (inactive),1.07 (inactive)
COc1cc(C)c(C(=O)c2c(OC)ccc(Br)c2C)c(OC)c1OC,1.04,1.05,1.04,1.1,0.967 (inactive),0.978 (inactive),1.01 (inactive),1.02 (inactive),1.02 (inactive),1.07 (inactive),1.01 (inactive),1 (inactive)
COCC(=O)N(c1c(C)cccc1C)[C@H](C)C(=O)OC,0.945,1.01,1.03,0.974,1 (inactive),1.01 (inactive),1.02 (inactive),1.02 (inactive),0.996 (inactive),0.99 (inactive),1.01 (inactive),1.05 (inactive)
CCCCCC[C@H]1C(=O)O[C@H](C)[C@H](NC(=O)c2cccc(NC=O)c2O)C(=O)O[C@@H](C)[C@@H]1OC(=O)CC(C)C [Antimycin A],1.09,1.03,1.02,1.15,0.994 (inactive),0.974 (inactive),1.04 (inactive),0.99 (inactive),0.98 (inactive),1.03 (inactive),1.01 (inactive),0.975 (inactive)
O=P(Oc1ccccc1)(Oc1ccccc1)Oc1ccccc1 [Triphenyl PO4],0.98,1.03,1.02,1.04,0.998 (inactive),1.16 (inactive),0.971 (inactive),1.01 (inactive),0.842 (inactive),0.993 (inactive),1.14 (inactive),0.995 (inactive)
O=c1[nH]c2ccccc2n1CCCN1CCC(n2c(=O)[nH]c3cc(Cl)ccc32)CC1 [Domperidone],0.989,0.963,1.08,0.669,0.906 (inactive),1.03 (inactive),0.984 (inactive),1.01 (inactive),0.951 (inactive),1.03 (inactive),1 (inactive),1.03 (inactive)
CC(C)=CC1C(C(=O)OCc2cccc(Oc3ccccc3)c2)C1(C)C (stereo not drawn) [Phenothrin],0.963,1.02,1.05,1.06,0.924 (inactive),1.02 (inactive),1.05 (inactive),1.07 (inactive),1.02 (inactive),1.03 (inactive),1.01 (inactive),1.06 (inactive)
NCCCNCCSP(=O)(O)O [Amifostine],0.94,1,1.12,1.38,0.978 (inactive),1.01 (inactive),1.03 (inactive),1 (inactive),0.999 (inactive),1.01 (inactive),0.999 (inactive),1.01 (inactive)
Oc1ccc(Cl)cc1Cc1cc(Cl)ccc1O [Dichlorophen],0.903,0.835,0.919,0.819,1.13 (inactive),0.732 (inactive),0.561 (active),1.21 (inactive),0.97 (inactive),1.66 (active),0.975 (inactive),0.635 (inactive)
CC1=NNC(=O)N(/N=C/c2cccnc2)C1,1.04,0.951,0.97,1.03,1.03 (inactive),1.02 (inactive),1.01 (inactive),0.906 (inactive),0.945 (inactive),1.08 (inactive),0.99 (inactive),1.02 (inactive)
